In the library only some 9.3% were active in any assay of this set; here they are far more common.
SMN2 splice enh: qHTS Assay for Enhancers of SMN2 Splice Variant Expression; HEK293 SMN2-luciferase splicing reporter, luminescence, 30-36 h; Potency, µM (highest dose often 46.1 µM), inactives show top-dose activity change, positive = activation, hits mostly activators; 2.8% of 210,000 active; also: % of control where 0% means no effect; nearly all actives have a fitted effect of over 55% in size
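qHTS luciferase splicing reporter: luminescence rises when SMN2 exon 7 is included in transfected HEK293 cells. Compound exposure lasted 30-36 h at 37C, with 4.5 mM final sodium butyrate as control, followed by a ONE-Glo read.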
ELG1 genotoxic: qHTS screen for small molecules that induce genotoxicity in human embryonic kidney (HEK293T) cells expressing luciferase-tagged ELG1; HEK293T ELG1-luciferase reporter, luminescence, 16 h; Potency, µM (titrated, usually from 46 µM), without a hit: top-dose activity change, positive = activation, most hits filed as activators; 1.3% of 330,000 active; also: % of control where 0% means no effect; nearly all actives have a fitted effect of over 60% in size
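Reporter readout depends on ELG1 protein level, which increases with genetic stress. After 16 hr compound exposure at 37 °C, luciferase activity was quantified using ONE-Glo.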
Rab9 promoter act: qHTS Assay for Rab9 Promoter Activators. Huh7 Rab9 promoter-luciferase reporter, luminescence, 24 h. Potency, µM (series often up to 9.22 µM), for inactives: top-dose activation, negative = inhibition, actives largely listed as activators. 2.8% of 320,000 active. AID 485297, 2010; also: % of control where 0% means no effect; nearly all actives have a fitted effect of over 60% in size
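Huh7 cells stably carrying a Rab9 promoter-luciferase reporter, 1500 cells per well in OP-MEM I with 10% FBS, treated with compound 24 hours at 37C. Luciferase activity read by luminescence after 10 minutes with Amplite reagent.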
FLuc modulator: qHTS profiling assay for firefly luciferase inhibitor/activator using purifed enzyme and Km concentrations of substrates (counterscreen for miR-21 project); purified FLuc, Km substrates, luminescence inhibition; Potency, µM (doses to about 57.5 µM), for the others: at the highest dose activity change, negative = inhibition, most hits filed as inhibitors; 6.9% of 360,000 active;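 also: plate controls were vehicle for no effect and reference inhibitor for full effect; nearly all actives have a fitted effect of over 55% in size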
Target sequence (P08659 whole entry, looked up): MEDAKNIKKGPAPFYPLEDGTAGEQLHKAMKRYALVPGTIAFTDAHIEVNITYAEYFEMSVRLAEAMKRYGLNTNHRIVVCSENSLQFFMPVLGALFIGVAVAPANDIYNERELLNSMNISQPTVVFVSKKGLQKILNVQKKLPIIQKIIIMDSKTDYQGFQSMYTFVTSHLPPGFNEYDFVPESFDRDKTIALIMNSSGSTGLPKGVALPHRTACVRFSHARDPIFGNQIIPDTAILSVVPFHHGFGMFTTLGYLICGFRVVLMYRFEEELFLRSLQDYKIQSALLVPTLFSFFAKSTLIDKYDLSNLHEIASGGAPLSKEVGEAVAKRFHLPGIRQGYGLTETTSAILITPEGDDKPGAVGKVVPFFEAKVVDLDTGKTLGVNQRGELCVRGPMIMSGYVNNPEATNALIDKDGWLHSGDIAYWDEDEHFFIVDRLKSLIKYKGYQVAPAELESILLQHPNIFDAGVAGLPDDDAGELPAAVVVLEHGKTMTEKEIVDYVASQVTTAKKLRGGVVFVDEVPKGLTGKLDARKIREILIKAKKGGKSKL
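Purified P. pyralis luciferase, 10 nM final, with Km-level 10 uM D-luciferin and 10 uM ATP in 50 mM Tris acetate pH 7.5, 10 mM Mg acetate, 0.01% Tween-20, 0.05% BSA; 6-point qHTS titration about 60 µM downward; luminescence read.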
ELG1 repair inh: qHTS screen for small molecules that inhibit ELG1-dependent DNA repair in human embryonic kidney (HEK293T) cells expressing luciferase-tagged ELG1 | Potency, µM (highest dose often 46.1 µM), for inactives: at the highest dose activity change, negative = inhibition, most hits filed as inhibitors | HEK293T ELG1-luciferase reporter, luminescence, 16 h; DNA damage induced by 5-fluorouridine | 2.3% of 330,000 active; also: % is scaled to controls: 0 for no effect and ±100 for the full control effect; nearly all actives have a fitted effect of over 55% in size
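Overnight (16 hr) co-exposure of 2,000 cells/well to 5-fluorouridine and compound at 37 °C preceded detection. Luciferase was quantified via ONE-Glo luminescence; loss of signal denotes inhibition.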
NPC1 promoter act: qHTS Assay for NPC1 Promoter Activators; Huh7 NPC1 promoter luciferase reporter, 24 h; Potency, µM (series often up to 9.22 µM), for the others: at the highest dose activation, most hits filed as activators; 2.4% of 320,000 active; AID 485313, 2010; also: % of control where 0% means no effect; nearly all actives have a fitted effect of over 60% in size
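Huh7 reporter cells (NPC1 promoter driving luciferase) are dosed with compound for 24 h at 37 °C, 5% CO2; luciferase detection reagent is then added and luminescence measured after 10 min at ambient temperature.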
An asterisk follows results filed as active; [ ] = another dose, or the depositor's remark. Calls follow the shape of the dose curve; as a rule, active = well fitted curve in the direction sought with a large enough effect; inconclusive = small, poorly fitted or top-dose-only effect, or another doubt; inactive = no such curve, though single readings can be large; an effect the other way counts as inactive or inconclusive. Potency is read from the fitted curve at half-maximal effect.

Results for CCc1ccc(NC(=O)c2cccc(NC3=NC4CS(=O)(=O)CC4S3)c2)cc1 (stereo unspecified) ?
ELG1 genotoxic: 9%; Rab9 promoter act: 8%; FLuc modulator: 13µM*; ELG1 repair inh: 23%; NPC1 promoter act: 0%

Results for CCCOc1cccc(C2c3c(oc4ccc(F)cc4c3=O)C(=O)N2c2nc(C)c(C(C)=O)s2)c1 (stereo unspecified) ?
SMN2 splice enh: -4%; FLuc modulator: 0%

Results for Cc1cccc(NC(=O)COC(=O)c2cccc3c2C(=O)c2ccccc2C3=O)c1C ?
SMN2 splice enh: -34%; ELG1 genotoxic: -3%; Rab9 promoter act: -4%; FLuc modulator: 1%; ELG1 repair inh: 21µM*; NPC1 promoter act: 0%

How did Cc1ccc(S(=O)(=O)N/N=C/c2ccccc2O)cc1[N+](=O)[O-] do in these assays?
SMN2 splice enh: -25%; ELG1 genotoxic: 11%; Rab9 promoter act: -1%; FLuc modulator: 15µM*; ELG1 repair inh: 8%; NPC1 promoter act: -1%

How did C[C@@H]1NC(=O)N(c2ccc(F)cc2)C1=O do in these assays?
ELG1 genotoxic: 1%; Rab9 promoter act: -9%; FLuc modulator: -2%; ELG1 repair inh: -1%; NPC1 promoter act: 2%

Results for Cc1cccc(C(=O)Nc2cccc(OCC(=O)O)c2)c1 ?
ELG1 genotoxic: 1%; Rab9 promoter act: -8%; FLuc modulator: 15µM*; ELG1 repair inh: -6%; NPC1 promoter act: -4%

What do the screens show for `Cc1ccc(C)c(NC(=O)CCN2CCN(CCO)CC2)c1`?
ELG1 genotoxic: -2%; Rab9 promoter act: 4%; FLuc modulator: -1%; ELG1 repair inh: 20%; NPC1 promoter act: -1%

How did CC(=O)Nc1ccc(N/C=C/C(=O)c2ccc(Cl)cc2)cc1 do in these assays?
ELG1 genotoxic: 8%; Rab9 promoter act: inconclusive; FLuc modulator: -13%; ELG1 repair inh: 0%; NPC1 promoter act: inconclusive

What do the screens show for `CCCN1C(=O)C(Cc2nc3ccccc3c(=O)n2-c2cccc(C)c2)c2ccccc21` (stereo unspecified)?
SMN2 splice enh: 6%; FLuc modulator: -1%

What do the screens show for `O=C1NN(c2cccc(Br)c2)C(=O)/C1=C\c1ccccc1`?
ELG1 genotoxic: 0%; Rab9 promoter act: 0%[1.84 µM]; FLuc modulator: inconclusive; ELG1 repair inh: 8%; NPC1 promoter act: 2%

How did Cc1ccc2ncnc(Oc3ncccc3NC(=O)C(C)(C)C)c2c1 do in these assays?
ELG1 genotoxic: 2%; Rab9 promoter act: 0%; FLuc modulator: -3%; ELG1 repair inh: 0%; NPC1 promoter act: 3%

What do the screens show for `Cc1cc(C(=O)CSc2nnc(-c3cccnc3)n2-c2ccccc2)c(C)n1CC1CCCO1` (stereo unspecified)?
SMN2 splice enh: -24%; ELG1 genotoxic: 12%; Rab9 promoter act: inconclusive; FLuc modulator: 19µM*; ELG1 repair inh: inconclusive; NPC1 promoter act: 21%

Results for CCOC(=O)c1cccc(NC(=O)c2cccnc2)c1 ?
SMN2 splice enh: -8%; ELG1 genotoxic: -4%; Rab9 promoter act: 0%; FLuc modulator: -5%; ELG1 repair inh: 11%; NPC1 promoter act: 10%

What do the screens show for `CC(C)c1ccc(C2(C)NC(=O)N(C(C)C(=O)Nc3ccc(N4CCOCC4)cc3)C2=O)cc1` (stereo unspecified)?
ELG1 genotoxic: -1%; Rab9 promoter act: 1%; FLuc modulator: 7%; ELG1 repair inh: -19%; NPC1 promoter act: -2%

How did COc1ccc(Cl)cc1S(=O)(=O)N1CCN(C(=O)c2cc(-c3ccc(Br)cc3)n[nH]2)CC1 do in these assays?
FLuc modulator: -3%

Results for COc1ccc(OCc2cccc(C(=O)Nc3cc(C)on3)c2)cc1 ?
SMN2 splice enh: 0.2µM*; ELG1 genotoxic: inconclusive; Rab9 promoter act: 0.1µM*; FLuc modulator: 3.8µM*; ELG1 repair inh: inconclusive; NPC1 promoter act: 0.1µM*

What do the screens show for `CCCCCC(=O)NC(=S)Nc1ccc(N2CCCCC2)c(Cl)c1`?
ELG1 genotoxic: 1%; Rab9 promoter act: 2%; FLuc modulator: 1%; ELG1 repair inh: 17%; NPC1 promoter act: -2%

Results for Cc1ccc(NC(=O)COc2ccc3c(c2)CCC3)nc1 ?
ELG1 genotoxic: 9.2µM*; Rab9 promoter act: inconclusive; FLuc modulator: 9.5µM*; ELG1 repair inh: inconclusive; NPC1 promoter act: inconclusive

Results for COc1ccc(OCC(=O)N/N=C/C=C/c2ccccc2)cc1 ?
SMN2 splice enh: 9%; ELG1 genotoxic: 7%; Rab9 promoter act: -4%; FLuc modulator: 4.8µM*; ELG1 repair inh: 15%; NPC1 promoter act: 1%

Results for Cc1ccc(CNC(=O)Cn2nc(N3CCN(c4ccccc4)CC3)ccc2=O)cc1 ?
FLuc modulator: -14%

What do the screens show for `CC1(C)Cc2c(cnn2-c2ccccc2)C(NC(=O)c2ccc[n+]([O-])c2)C1` (stereo unspecified)?
ELG1 genotoxic: 22%; Rab9 promoter act: -9%; FLuc modulator: 3%; ELG1 repair inh: 5%; NPC1 promoter act: 1%

Results for CSc1ccccc1-c1nnc(-c2ccc(Cl)c(Cl)c2)o1 ?
SMN2 splice enh: 12%; ELG1 genotoxic: inconclusive; Rab9 promoter act: inconclusive; FLuc modulator: 7.6µM*; ELG1 repair inh: inconclusive; NPC1 promoter act: inconclusive

How did O=c1[nH]c2ccc(S(=O)(=O)Nc3ccc(Br)cc3)cc2[nH]1 do in these assays?
ELG1 genotoxic: 1%[9.26 µM]; Rab9 promoter act: -2%; FLuc modulator: 4%; ELG1 repair inh: 12%; NPC1 promoter act: -3%

Results for C(=N\c1nc2ccccc2n1CCN1CCOCC1)/c1cccs1 ?
SMN2 splice enh: -4%; ELG1 genotoxic: 0%; Rab9 promoter act: 0%; FLuc modulator: inconclusive; ELG1 repair inh: 1%; NPC1 promoter act: -5%

Results for OC(Cc1nc2ccccc2[nH]1)c1ccccc1Cl (stereo unspecified) ?
SMN2 splice enh: -1%; ELG1 genotoxic: 9%; Rab9 promoter act: 22%; FLuc modulator: 24µM*; ELG1 repair inh: inconclusive; NPC1 promoter act: 24%

How did COc1ccc(-n2nc(C(=O)O)c(=O)n(C)c2=O)cc1 do in these assays?
SMN2 splice enh: -4%; FLuc modulator: 0%

What do the screens show for `COc1ccc(C2CC(C(F)(F)F)n3nc(C(=O)NCc4cn(C)nc4C)c(Cl)c3N2)cc1` (stereo unspecified)?
SMN2 splice enh: -23%; ELG1 genotoxic: -11%; Rab9 promoter act: -8%; FLuc modulator: 0%; ELG1 repair inh: 23µM*; NPC1 promoter act: -4%

Bioassay records as filed in PubChem BioAssay.
